The text below walks through data of PubChem BioAssay (Tox21).

Values joined by “and” are separate entries in the source; they are usually repeats but may differ in a detail not shown here. Equal values may be shown once. A number with no mark means an inactive call. Results filed as inconclusive are left out. Active and inactive are the calls of the source. Unless noted, calls come from the whole dose curve; as a rule, active = well fitted curve in the direction sought with a large enough effect in the repeat runs; inconclusive = weak or mixed curves; inactive = no such curve, though single readings can be large; an effect the other way counts as inactive or inconclusive.

Experiment [1] is described as follows: qHTS assay to identify small molecule agonists of the estrogen receptor alpha (ER-alpha) signaling pathway in the presence of an antagonist - cell viability counter screen (AID 1259386). Note: series mostly up to about 92 µM; nearly all actives have a fitted effect of over 30% in size. The method in brief: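 Read-out: CellTiter-Fluor fluorescence after 1hr reagent incubation, measured in the same wells as the luciferase readout. VM7Luc4E2 cells were exposed to 15 compound concentrations with 10.0nM ICI-182,780 for 22hr at 37C.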
(In general: Quantitative high-throughput screening tests each substance at several concentrations.)

The target of experiment [2] is Progesterone receptor (Homo sapiens) (UniProt P06401). Put plainly: qHTS assay to identify small molecule agonists of the progesterone receptor (PR) signaling pathway (AID 1346784; calls by dose curve; note: nearly all actives have a fitted effect of over 30% in size). The method in brief:
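Reporter assay, GripTite PR-UAS-bla HEK 293T cells: 16 hr exposure to DMSO-dissolved compounds at 37C, 5% CO2, in steroid-depleted (2% charcoal-stripped FBS) medium; beta-lactamase measured by FRET fluorescence.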

Experiment [3] has the same target. Put plainly: qHTS assay to identify small molecule antagonists of the progesterone receptor (PR) signaling pathway (AID 1346795; active = well fitted inhibition curve with a large enough effect in the signal ratio in the repeat runs, not every such curve was filed as active; the % refers to the signal ratio; note: potency is the fitted concentration of half-maximal effect). The method in brief:
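Stimulus R5020 at 1 nM final; cells HEK293T PR-UAS-bla; medium with 2% charcoal-stripped FBS; compound exposure 16 hr at 37C, 5% CO2; detection by FRET beta-lactamase substrate, 2 hr, room temperature.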

Experiment [4] can be described thus: qHTS assay to identify small molecule antagonists of the progesterone receptor (PR) signaling pathway - cell viability counter screen (AID 1346798). Note: series mostly up to about 92 µM; nearly all actives have a fitted effect of over 50% in size. Summed up: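 In the same plates used for the beta-lactamase readout, cell viability of compound- and R5020-treated PR-UAS-bla HEK293T cells (16 hr, 37C) was assessed by CellTiter-Glo luminescence.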
Experiment [5] can be described thus: qHTS assay to identify small molecule agonists of the progesterone receptor (PR) signaling pathway - cell viability counter screen (AID 1346799; calls by dose curve; note: nearly all actives have a fitted effect of over 45% in size). Summed up:
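Multiplexed viability read: CellTiter-Glo luminescence, 30 min RT, following LiveBLAzer FRET measurement on PR-UAS-bla HEK293T cells exposed to compounds 16 hr.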

Experiment [6] can be described thus: qHTS assay to identify small molecule antagonists of the TGF-beta/Smad signaling pathway - cell viability counter screen (AID 1346824). Note: nearly all actives have a fitted effect of over 50% in size. The method in brief:
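Cytotoxicity counter-screen run in the same wells as the beta-lactamase Smad reporter read: CellTiter-Glo luminescence after 30 min at room temperature. HEK 293T SBE-bla cells had 5 hr compound exposure at 37 C with TGF-beta1 (0.25 ng/mL stock).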

The nature of experiment [7]: qHTS assay to identify small molecule agonists of the TGF-beta/Smad signaling pathway - cell viability counter screen (AID 1346829). Note: top concentration of the series differs between compounds; nearly all actives have a fitted effect of over 45% in size. The method in brief: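 CellTiter-Glo luminescence readout; SBE-bla HEK 293T cells, overnight plating, compound 5 hr at 37 C/5% CO2, then bla substrate 2 hr RT, then CellTiter-Glo 30 min RT.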
Experiment [8] can be described thus: qHTS assay to identify small molecule agonists of the TGF-beta/Smad signaling pathway (AID 1346859; active = well fitted activation curve with a large enough effect in the signal ratio in the repeat runs, not every such curve was filed as active; the % refers to the signal ratio; note: series mostly up to about 77 µM). Summed up:
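Screening used HEK 293T SBE-bla cells at 4,000/well. Test agents: 5 hr, 37 C. Detection: FRET substrate, 2 hr RT, then excitation 405 nm with emissions at 460 and 530 nm.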

The target in experiment [9] is Thyrotropin-releasing hormone receptor (Homo sapiens) (UniProt P34981). Put plainly: qHTS assay to identify small molecule antagonists of the thyrotropin-releasing hormone receptor (TRHR) signaling pathway (AID 1346877; active = well fitted inhibition curve with a large enough effect in the repeat runs, not every such curve was filed as active; note: series mostly up to about 51 µM). The method in brief: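 HEK293/TRHR cells, 18 h, 37 °C; Ca2+ dye 2 h; cpd 5 min RT; TRH 1 nM final; fluorescence read 3 min, 1 s intervals; 15 concs, triplicate.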
Chain of Thyrotropin-releasing hormone receptor (Homo sapiens) (P34981 whole entry, looked up): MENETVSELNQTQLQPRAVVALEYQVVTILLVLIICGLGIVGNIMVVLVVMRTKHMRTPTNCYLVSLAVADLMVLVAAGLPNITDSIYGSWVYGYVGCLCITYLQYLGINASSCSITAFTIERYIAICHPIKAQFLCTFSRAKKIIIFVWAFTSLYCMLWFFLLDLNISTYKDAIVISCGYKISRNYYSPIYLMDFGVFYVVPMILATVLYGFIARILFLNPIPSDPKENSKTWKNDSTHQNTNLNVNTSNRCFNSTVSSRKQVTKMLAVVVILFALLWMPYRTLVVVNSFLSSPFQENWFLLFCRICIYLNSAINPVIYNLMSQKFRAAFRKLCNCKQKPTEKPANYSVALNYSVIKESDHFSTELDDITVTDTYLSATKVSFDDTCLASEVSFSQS

Experiment [10] shares this target. Put plainly: qHTS assay to identify small molecule agonists of the thyrotropin-releasing hormone receptor (TRHR) signaling pathway (AID 1346891; calls by dose curve; note: series mostly up to about 58 µM). Summed up: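 Readout was intracellular calcium fluorescence in TRHR-Hek293 cells. Cells were incubated 18 h, dye-loaded 2 h at 37 °C, and treated with compound in agonist mode.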
Experiment [11] in a line: Human pregnane X receptor (PXR) small molecule agonists, qHTS cell viability counter screen (AID 1346977). Note: nearly all actives have a fitted effect of over 50% in size. Summed up: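 In each well, the PXR reporter HepG2 line was checked for viability: CellTiter-Fluor reagent added 23hr post-dosing, fluorescence read after 1hr incubation at 37C.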
The nature of experiment [12]: Caspase-3/7 induction in HepG2 cells by small molecules, qHTS assay (AID 1346978). Note: nearly all actives have a fitted effect of over 15% in size. Summed up: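 Caspase-3/7 induction was measured by Caspase-Glo 3/7 luminescence (30 min, room temperature) after a 17 hr compound exposure of wild-type HepG2 cells seeded at 2,000 per well and pre-incubated 5 hr.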
A short description of experiment [13]: Caspase-3/7 induction in CHO-K1 cells by small molecules, qHTS cell viability counter screen (AID 1346979). Note: nearly all actives have a fitted effect of over 35% in size. Note: potency is the fitted concentration of half-maximal effect. Summed up:
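Following a 5hr settling period, CHO-K1 cells at 1,500 per well received DMSO-dissolved compounds. Cell viability was quantified 16hr later by CellTiter-Fluor fluorescence, measured after 1hr with reagent at 37C.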

The nature of experiment [14]: Caspase-3/7 induction in CHO-K1 cells by small molecules, qHTS assay (AID 1346980). Note: nearly all actives have a fitted effect of over 15% in size. The method in brief: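 Luminescent Caspase-Glo 3/7 read (30min, room temperature) quantified apoptosis induction. Cells were wild-type CHO-K1, treated with compound for 17hr at 37 C and 5% CO2.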
Experiment [15] in a line: Caspase-3/7 induction in HepG2 cells by small molecules, qHTS cell viability counter screen (AID 1346981). Note: series mostly up to about 92 µM; nearly all actives have a fitted effect of over 30% in size. Summed up:
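Fluorescence read-out of live-cell protease activity (CellTiter-Fluor) after 1 hr with reagent. This was measured in the same wells as the caspase-3/7 luminescence, on HepG2 cells exposed to DMSO-dissolved compounds for 16 hr at 37 C.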

Experiment [16] has as its target Nuclear receptor subfamily 1 group I member 2 (Homo sapiens) (UniProt O75469). The experiment in a line: Human pregnane X receptor (PXR) small molecule agonists, qHTS assay (AID 1346982). Note: nearly all actives have a fitted effect of over 35% in size. Note: potency is the fitted concentration of half-maximal effect. Summed up: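 HepG2 PXR-Luc reporter line, 5% charcoal-stripped FBS; 5 hr pre-incubation, compound (DMSO) 24 hr at 37 C/5% CO2; ONE-Glo 30 min RT; luminescence read-out.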
In experiment [17] the target is Nuclear receptor subfamily 1 group I member 2 (Rattus norvegicus) (UniProt Q9R1A7). Put plainly: Rat pregnane X receptor (rPXR) activation by small molecules, qHTS assay (AID 1346983). Note: nearly all actives have a fitted effect of over 20% in size. The note with it: rPXR luciferase reporter cells, One-Glo luminescence, 24 h; hits give high values. Summed up: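 Luminescent readout (One-Glo luciferase, 30 min room temperature) followed 24 hr compound treatment at 37 C of rPXR cells plated 2,000 per well and preincubated 5hr; qHTS format with compounds delivered in DMSO.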
Chain of Nuclear receptor subfamily 1 group I member 2 (Rattus norvegicus) (Q9R1A7 whole entry, looked up): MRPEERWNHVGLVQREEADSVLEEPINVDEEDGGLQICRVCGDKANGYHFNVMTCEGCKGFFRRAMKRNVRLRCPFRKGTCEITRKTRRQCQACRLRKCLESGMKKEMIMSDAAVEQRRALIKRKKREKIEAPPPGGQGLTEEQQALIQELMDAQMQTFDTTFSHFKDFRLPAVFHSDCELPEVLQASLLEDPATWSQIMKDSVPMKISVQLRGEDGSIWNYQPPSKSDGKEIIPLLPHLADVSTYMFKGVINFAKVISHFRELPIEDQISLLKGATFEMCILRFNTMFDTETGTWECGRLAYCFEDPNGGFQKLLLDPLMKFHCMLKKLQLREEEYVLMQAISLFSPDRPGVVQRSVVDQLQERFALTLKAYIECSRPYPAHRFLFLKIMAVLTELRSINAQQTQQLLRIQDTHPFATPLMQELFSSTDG

Experiment [18] has as its target Nuclear receptor subfamily 1 group I member 2 (Homo sapiens) (UniProt O75469). Put plainly: CYP3A4 induction through human pregnane X receptor (PXR) by small molecules, qHTS assay (AID 1346984). Note: nearly all actives have a fitted effect of over 40% in size. Summed up:
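HepG2-derived DPX-2 line carrying PXR plus a CYP3A4-promoter luciferase reporter; cells plated 5 hr, compound-exposed 24 hr at 37C. CYP3A4 activity probed with 3uM (final) Luciferin-IPA for 3hr, then luciferase read after One-Glo.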

Experiment [19] shares this target. Put plainly: Human pregnane X receptor (PXR) activation by small molecules, qHTS assay (AID 1346985). Note: nearly all actives have a fitted effect of over 40% in size. Summed up: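 DPX-2 cells (HepG2 co-transfected with a PXR response element and a CYP3A4-promoter luciferase construct) were seeded at 2,000 per well, rested 5 hr at 37C, then exposed to DMSO-dissolved compounds for 24 hr. Activation was read as luciferase luminescence.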

For experiment [20], the target named is Acetylcholinesterase (Homo sapiens) (UniProt P22303). The experiment in a line: Acetylcholinesterase (AChE) small molecule antagonists: colormetric cell-based qHTS assay (AID 1347395; calls by dose curve; note: nearly all actives have a fitted effect of over 30% in size). The method in brief:
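After overnight attachment at 37 C, SH-SY5Y cells get 30 min compound exposure; detection cocktail (acetylthiocholine, DTNB) then incubates 90 min at 37 C, and absorbance reflects AChE-generated thiocholine.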
% is set by controls: 0 for no effect and ±100 for the full control effect.

Chain of Nuclear receptor subfamily 1 group I member 2 (Homo sapiens) (O75469 whole entry, looked up): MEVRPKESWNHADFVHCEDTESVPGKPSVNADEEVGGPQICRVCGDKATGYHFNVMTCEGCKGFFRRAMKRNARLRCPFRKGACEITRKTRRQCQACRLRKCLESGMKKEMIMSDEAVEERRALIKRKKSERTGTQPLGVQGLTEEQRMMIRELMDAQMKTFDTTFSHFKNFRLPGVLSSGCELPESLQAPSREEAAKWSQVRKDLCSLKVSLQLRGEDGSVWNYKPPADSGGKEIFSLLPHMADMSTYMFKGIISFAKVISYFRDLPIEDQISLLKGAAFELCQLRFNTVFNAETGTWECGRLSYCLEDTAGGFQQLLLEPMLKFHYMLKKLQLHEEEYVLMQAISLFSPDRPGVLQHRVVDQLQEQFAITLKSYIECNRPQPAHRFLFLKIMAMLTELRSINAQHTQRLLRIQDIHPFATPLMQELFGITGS
Chain of Progesterone receptor (Homo sapiens) (P06401 whole entry, looked up): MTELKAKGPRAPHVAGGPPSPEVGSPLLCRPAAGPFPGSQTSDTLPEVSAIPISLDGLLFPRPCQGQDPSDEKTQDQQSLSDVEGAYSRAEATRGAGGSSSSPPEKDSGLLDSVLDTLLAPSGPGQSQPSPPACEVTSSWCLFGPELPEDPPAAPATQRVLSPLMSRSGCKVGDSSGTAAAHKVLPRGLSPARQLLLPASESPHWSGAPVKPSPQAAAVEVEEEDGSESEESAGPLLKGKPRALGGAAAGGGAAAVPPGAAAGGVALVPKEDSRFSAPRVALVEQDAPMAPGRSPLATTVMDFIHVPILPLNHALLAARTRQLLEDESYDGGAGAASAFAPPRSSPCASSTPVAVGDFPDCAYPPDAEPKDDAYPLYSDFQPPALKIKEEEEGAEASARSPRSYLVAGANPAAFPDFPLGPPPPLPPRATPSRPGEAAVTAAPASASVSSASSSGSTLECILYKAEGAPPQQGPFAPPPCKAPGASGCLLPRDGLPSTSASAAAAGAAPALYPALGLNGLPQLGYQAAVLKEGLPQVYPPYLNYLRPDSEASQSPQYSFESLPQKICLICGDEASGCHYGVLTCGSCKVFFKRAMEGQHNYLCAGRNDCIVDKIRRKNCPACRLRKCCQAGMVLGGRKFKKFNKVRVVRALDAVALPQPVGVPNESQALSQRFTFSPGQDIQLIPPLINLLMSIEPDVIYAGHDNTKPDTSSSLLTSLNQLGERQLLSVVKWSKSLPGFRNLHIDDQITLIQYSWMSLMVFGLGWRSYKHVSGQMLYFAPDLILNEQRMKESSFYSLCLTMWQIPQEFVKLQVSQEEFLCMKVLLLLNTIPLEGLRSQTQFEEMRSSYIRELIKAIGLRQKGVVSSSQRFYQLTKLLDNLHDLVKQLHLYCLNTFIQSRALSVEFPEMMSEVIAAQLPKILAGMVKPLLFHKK
Chain of Acetylcholinesterase (Homo sapiens) (P22303 whole entry, looked up): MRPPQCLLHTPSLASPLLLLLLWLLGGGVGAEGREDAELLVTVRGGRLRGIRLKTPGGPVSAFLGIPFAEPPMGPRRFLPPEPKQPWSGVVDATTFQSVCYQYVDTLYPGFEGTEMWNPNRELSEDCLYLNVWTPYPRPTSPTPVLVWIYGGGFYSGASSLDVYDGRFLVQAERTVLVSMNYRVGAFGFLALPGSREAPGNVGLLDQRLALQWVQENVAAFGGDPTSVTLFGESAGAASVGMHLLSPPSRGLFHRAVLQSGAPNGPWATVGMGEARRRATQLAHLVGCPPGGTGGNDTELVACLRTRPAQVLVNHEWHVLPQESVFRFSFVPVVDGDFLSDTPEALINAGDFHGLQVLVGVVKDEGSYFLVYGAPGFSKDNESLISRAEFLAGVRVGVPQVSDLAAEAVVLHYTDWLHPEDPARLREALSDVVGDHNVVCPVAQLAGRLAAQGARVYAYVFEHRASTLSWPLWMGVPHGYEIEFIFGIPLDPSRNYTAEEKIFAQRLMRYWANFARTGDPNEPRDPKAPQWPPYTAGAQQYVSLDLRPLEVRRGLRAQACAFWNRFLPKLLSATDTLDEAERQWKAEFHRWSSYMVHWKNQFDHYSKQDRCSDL

Take `CCC1(CC)C(=O)NC(=O)NC1=O`: the Potency result in [1], in [2], in [3], in experiment [4], in experiment [5] and in experiment [6] was “inactive” throughout. The Potency result in experiment [7], in [9], in experiment [11], in experiment [12], in experiment [13] and in experiment [14] was “inactive” throughout. The Potency result in experiment [15], in [16], in experiment [19] and in experiment [20] was “inactive” each time. Also, the call in experiment [8], in experiment [10] and in experiment [18] was inactive. For the same compound, in [17], the max activation is 0.212%.
Regarding `CCCC[N+]1(C)[C@@H]2CC(OC(=O)[C@H](CO)c3ccccc3)C[C@H]1[C@@H]1O[C@@H]12` (stereo partly specified), the Potency entry in experiment [1], in [2], in [3], in [4], in experiment [5] and in [6] was “inactive” throughout. Besides, the Potency entry in experiment [7], in experiment [9], in experiment [11], in experiment [12], in experiment [13] and in [14] was “inactive” each time. In addition, the Potency result in [15], in [16], in experiment [19] and in [20] was “inactive” in each case. Moreover, the call in experiment [8], in [10] and in [18] was inactive. In experiment [17], the max activation was -0.805%.
Take `OC[P+](CO)(CO)CO`: the Potency entry in [1], in experiment [2], in experiment [3], in experiment [4], in experiment [5] and in [6] was “inactive” each time. Moreover, the Potency result in experiment [7], in experiment [9], in [11], in [12], in [13] and in experiment [14] was “inactive” throughout. Further, the Potency result in [15] and in experiment [20] was “inactive” throughout. For the same compound, the compound was classed as inactive in [8] and in [10]. In experiment [16], the Potency was 61.8 µM (active).
Regarding `CC[N+]1(C)CCCC(OC(=O)C(O)(c2ccccc2)c2ccccc2)C1` (stereo unspecified), the Potency entry in experiment [1], in experiment [2], in experiment [3], in [4], in [5] and in experiment [6] was “inactive” throughout. In addition, the Potency result in experiment [7], in experiment [9], in experiment [11], in experiment [12], in experiment [13] and in [14] was “inactive” each time. Further, the Potency result in [15], in [16], in [19] and in [20] was “inactive” throughout. Moreover, the call in [8], in experiment [10] and in experiment [18] was inactive. Further, the max activation in experiment [17] was 2.38%.
`CC(C)(C)c1ccc(CCOc2ncnc3ccccc23)cc1`: the Potency result in experiment [1], in [2], in experiment [3], in experiment [4], in experiment [5] and in experiment [6] was “inactive” in each case. Further, the Potency entry in [7], in experiment [9], in experiment [11], in experiment [12], in experiment [13] and in [14] was “inactive” in each case. Moreover, the Potency entry in experiment [15], in experiment [16] and in [20] was “inactive” in each case. Also, the call in experiment [8] and in [10] was inactive.
As for `O=C(O)C(Cl)(Cl)Br`, the Potency entry in experiment [1], in experiment [2], in experiment [3], in experiment [4], in [5] and in [6] was “inactive” throughout. Moreover, the Potency entry in experiment [7], in experiment [9], in experiment [11], in [12], in experiment [13] and in [14] was “inactive” each time. Moreover, the Potency result in experiment [15], in experiment [16] and in experiment [20] was “inactive” throughout. Further, the result in experiment [10] was inactive.
Regarding `O=P(OCC(Br)CBr)(OCC(Br)CBr)OCC(Br)CBr` (stereo unspecified), the Potency result in experiment [1], in experiment [2], in experiment [4], in experiment [5], in experiment [6] and in experiment [7] was “inactive” in each case. The Potency result in experiment [9], in experiment [12], in [14], in [15] and in [20] was “inactive” in each case. Moreover, the Potency was 5.8 µM (active) in experiment [3]; 69.5 µM (active) in experiment [13]; 55.2 µM (active) and 51.7 µM (active) in experiment [16]. Besides, the result in experiment [8] and in experiment [10] was inactive.
